Where “and” joins values, the source holds several entries; their conditions need not be identical. Equal values may be shown once. Records with an inconclusive call do not appear. Where a call stands in place of a potency, no number is given. More than one record can exist for a structure, and the calls need not agree. Calls of active or inactive are those of the source. Unless noted, calls come from the whole dose curve; as a rule, active = well fitted curve in the direction sought with a large enough effect in the repeat runs; inconclusive = weak or mixed curves; inactive = no such curve, though single readings can be large; an effect the other way counts as inactive or inconclusive.
Assays:
[1] = target: Retinoic acid receptor RXR-alpha (Homo sapiens) (UniProt P19793); assay: qHTS assay to identify small molecule agonists of the RXR signaling pathway (AID 1159527; calls by dose curve; note: nearly all actives have a fitted effect of over 35% in size)
In short: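 GeneBLAzer RXR-alpha-UAS-bla HEK 293T cells in medium with 2% charcoal-stripped FBS, pre-incubated 5 hr at 37 C, then exposed to compounds 16 hr. Beta-lactamase reporter read by FRET substrate, 2 hr room temperature, 460/530 nm emission.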

[2] = qHTS assay to identify small molecule agonists of the RXR signaling pathway - cell viability counter screen (AID 1159529); note: nearly all actives have a fitted effect of over 50% in size; note: potency is the fitted concentration of half-maximal effect
In short: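 RXR-alpha-UAS-bla HEK 293T cells in medium with 2% charcoal-stripped FBS were preincubated 5 hr, then exposed to compounds for 16 hr at 37 C. Viability was read as CellTiter-Glo luminescence after 30 min at room temperature.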

[3] = qHTS assay to identify small molecule antagonists of the retinoid acid receptor (RAR) signaling pathway - cell viability counter screen (AID 1159551); note: nearly all actives have a fitted effect of over 35% in size; note: potency is the fitted concentration of half-maximal effect
In short: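 Cells (C3RL4) are plated, incubated overnight, dosed with compound in DMSO, then given retinol at 1 uM final. After 6 h at 37 C, CellTiter-Glo is added and luminescence read following 30 min at room temperature.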

[4] = qHTS assay to identify small molecule antagonists of the retinoic acid receptor (RAR) signaling pathway (AID 1159552; note: nearly all actives have a fitted effect of over 50% in size)
In short: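 RARE-luc C3RL4 cells; cpds + 1 uM (final) retinol, 6 hr, 37 C/5% CO2; luciferase reagent, 30 min RT, luminescence readout. Inhibitors of retinol-driven signal scored.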

[5] = qHTS assay to identify small molecule agonists of the retinoic acid receptor (RAR) signaling pathway (AID 1159553); note: potency is the fitted concentration of half-maximal effect
In short: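 Seed C3RL4 reporter cells at 1,000 per well and incubate overnight at 37 C. Add compounds in DMSO, incubate 6 hr. Add luciferase reagent, wait 30 min at room temperature, read luminescence.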

Retinoic acid receptor RXR-alpha (Homo sapiens), sequence (P19793 whole entry, looked up): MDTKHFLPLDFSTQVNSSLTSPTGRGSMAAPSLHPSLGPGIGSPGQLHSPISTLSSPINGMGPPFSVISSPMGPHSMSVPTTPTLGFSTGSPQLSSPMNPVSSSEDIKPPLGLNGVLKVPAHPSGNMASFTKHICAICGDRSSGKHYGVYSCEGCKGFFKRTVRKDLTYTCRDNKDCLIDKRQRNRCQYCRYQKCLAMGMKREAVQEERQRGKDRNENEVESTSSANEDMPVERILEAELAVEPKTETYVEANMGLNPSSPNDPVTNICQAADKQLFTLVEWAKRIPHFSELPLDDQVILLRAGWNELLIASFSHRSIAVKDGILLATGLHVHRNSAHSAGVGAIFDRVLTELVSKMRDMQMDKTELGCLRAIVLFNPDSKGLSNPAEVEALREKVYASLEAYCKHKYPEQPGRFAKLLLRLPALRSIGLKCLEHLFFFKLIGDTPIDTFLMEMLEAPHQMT

Compound | Potency [1] | Potency [2] | Potency [3] | Potency [4] | Potency [5]
CCCCC(CC)COC(C)=O (configuration not stated) | inactive | inactive | inactive | inactive | inactive
O=C1CCCCC1 | inactive | inactive | inactive | – | –
NC(=O)NNc1ccccc1 | inactive | inactive | inactive | inactive | inactive
O=S(=O)(O)c1cc(S(=O)(=O)O)c2c(N=Nc3ccccc3)c(O)ccc2c1 | inactive | inactive | inactive | – | –
CCCCOCCOCCOC(=O)CCCCC(=O)OCCOCCOCCCC | inactive | inactive | inactive | inactive | inactive
O=[N+]([O-])c1cccc(Cl)c1 | inactive | inactive | inactive | inactive | inactive
Cc1cc(=O)[nH]c(C(C)C)n1 | inactive | inactive | inactive | inactive | inactive
COC(=O)c1ccc(C(=O)OC)cc1 | inactive | 15.7 µM (active) and inactive | inactive | inactive | inactive
OCCOCCOCCOCCO | inactive | inactive | inactive | – | –
COCC(=O)O | inactive | inactive | inactive | inactive | inactive
CC1(C)O[C@@H]2C[C@H]3[C@@H]4C[C@H](F)C5=CC(=O)CC[C@]5(C)[C@H]4[C@@H](O)C[C@]3(C)[C@]2(C(=O)CO)O1 | inactive | inactive | inactive | inactive | inactive
CCc1ccc(O)cc1 | inactive | inactive | inactive | inactive | inactive
O=C(c1cc(O)c(O)c(O)c1)c1ccc(O)c(O)c1O | inactive | inactive | inactive | inactive | inactive
COCC(C)O (configuration not stated) | inactive | inactive | inactive | – | –
Cn1c([N+](=O)[O-])cnc1COC(N)=O | inactive | inactive | inactive | inactive | inactive
CC1=CC[C@H]2C[C@@H]1C2(C)C | inactive | inactive | inactive | inactive | inactive
C[C@@H]1O[C@@H](OC[C@H]2O[C@@H](Oc3c(-c4ccc(O)c(O)c4)oc4cc(O)cc(O)c4c3=O)[C@H](O)[C@@H](O)[C@@H]2O)[C@H](O)[C@H](O)[C@H]1O | inactive | inactive | inactive | inactive | inactive
CCC(=O)O | inactive | inactive | inactive | – | –
CC(=O)Nc1ccc(C(=O)O)cc1 | inactive | inactive | inactive | inactive | inactive
CCCCCCCCCCCCN | inactive | 21.9 µM (active) and inactive | inactive and 68.6 µM (active) | – | –

Compound | Potency [1] | Potency [2] | Potency [3] | Potency [4] | Potency [5]
C/C=C(C)/C=C/C=C(C)C | inactive | inactive | inactive | – | –
CCCCC(CC)COC(=O)CCCCCCCC(=O)OCC(CC)CCCC (configuration not stated) | inactive | inactive | inactive | – | –
CCCCCCCCC | inactive | inactive | inactive | – | –
CC(C)(CO)COC(=O)C(C)(C)CO | inactive | inactive | inactive | inactive | inactive
CCCCNC(N)=O | inactive | inactive | inactive | inactive | inactive
CCCCC/C=C\C/C=C\CCCCCCCC(=O)OC | inactive | inactive and 34.7 µM (active) | inactive | inactive | inactive
CCCCCCCCCCC=CC1CC(=O)OC1=O (configuration not stated) | inactive | inactive | inactive | – | –
CCCCOCCO | inactive | inactive | inactive | inactive | inactive
CCOC(=O)/C=C\C(=O)OCC | inactive | inactive | inactive | inactive | inactive
O=Nc1ccc(O)cc1 | inactive | inactive | inactive | inactive | inactive
C=C(C)C(=O)OCC(CC)(COC(=O)C(=C)C)COC(=O)C(=C)C | inactive | inactive | inactive | inactive | inactive
NCCNCCNCCNCCN | inactive | inactive | inactive | – | –
O=C(O)c1ccc([N+](=O)[O-])cc1 | inactive | inactive | inactive | – | –
CS(=O)(=O)c1ccc([C@@H](O)[C@@H](CO)NC(=O)C(Cl)Cl)cc1 | inactive | inactive | inactive | – | –
CCCCCCOC(C)=O | inactive | inactive | inactive | – | –
OC[C@@H](O)[C@@H](O)[C@H](O)[C@@H](O)CO | inactive | inactive | inactive | inactive | inactive
CC[Si](OC(C)=O)(OC(C)=O)OC(C)=O | inactive | inactive | inactive | – | –
O=S(=O)(O)CCS | inactive | inactive | inactive | – | –
C=C(C)C(=O)OCCCCCC | inactive | inactive | inactive | – | inactive
ClC1=C(Cl)C(Cl)(Cl)C(Cl)=C1Cl | inactive | inactive | inactive | inactive | inactive and 68.6 µM (active)

Source: PubChem BioAssay (Tox21)
